Measurements taken from PubChem BioAssay AID463173 (ICCB-Longwood Screening Facility, Harvard Medical School, 2010).
Among all 52,000 compounds or so, about 4,300 (8.3%) were called active. The list comes from a sample in which actives are over-represented; it also holds similar structures and randomly drawn compounds. Unmarked numbers belong to inactive results. Cut-off read from the data, not from the text of the source: active = survival mostly below about 52% (no sharp cut-off); inactive = mostly above about 56%.

Test system: DeltatarO mutant
Test: growth inhibition of S. aureus wild type versus tarO mutant, primary screen, teichoic acid synthesis inhibitors, RN4220, OD600 (AID 463173)
Details: OD600, 18 h, hits give low values, screened at 18.75 µg/mL (by protocol)

Compared with `O=c1[nH]cnc2scc(-c3ccsc3)c12`, `CC(=O)N(Cc1cccnc1)Cc1cc2cc3c(cc2[nH]c1=O)OCCO3` is lower in survival: 104% for the first, 84% for the second.

Compared with `Cc1ccc(-c2nc3scc(CCNS(=O)(=O)c4ccc(Oc5ccccc5)cc4)n3n2)cc1`, `COc1cccc(OCCn2c(-c3ccc(Cl)cc3)nc3ccccc3c2=O)c1` is lower in survival: 115% for the first, 51% for the second.

Going from `CC(C)OCCCn1c(=O)c2ccccc2n2c(-c3ccc(F)cc3)nnc12` to `Cc1cc(C)cc(OCCCn2c(-c3ccc(Cl)cc3)nc3ccccc3c2=O)c1`, the survival falls from 98% to 58%.

Going from `CCCCCNC(=O)c1c[nH]c2ccc(S(=O)(=O)N3CCC(C)CC3)cc2c1=O` to `COc1ccccc1N1CCN(CCCNC(=O)Cn2ncc3c([nH]c4ccccc43)c2=O)CC1`, the survival falls from 97% to 55%.

Compared with `COc1ccc(N2CC(NC(=O)C3CC3)CC2=O)cc1OC` (stereo not given), `COc1ccc(OC)c(NC(=O)N2CC3CCCN3c3ccccc32)c1` (stereo not given) is higher in survival: 73% for the first, 89% for the second.

Going from `Cc1ccc2nc(N(Cc3cccnc3)C(=O)CCS(=O)(=O)c3ccccc3)sc2c1` to `COc1cccc(CNC(=O)c2ccc3c(=O)n4nc(Nc5ccccc5)sc4nc3c2)c1`, the survival rises from 67% to 88%.

First: COc1ccc(-c2nc3ccccc3o2)cc1NC(=O)CSc1ccc(Cl)cc1
Second: COc1ccc(-c2nc3ccccc3o2)cc1NC(=O)Cc1ccc(Cl)cc1
The survival of the first is higher: 72% for the first, 54% for the second.

Compared with `COc1ccc(-c2nc3ccccc3o2)cc1NC(=O)COc1c(C)cc(Cl)cc1Cl`, `COc1ccc(OCC(=O)Nc2cc(-c3nc4ccccc4o3)ccc2Cl)cc1` is higher in survival: 67% for the first, 70% for the second.

First: Cc1cn2c(=O)cc(COc3ccc(NC(=O)c4cccc(F)c4)cc3)nc2s1
Second: COc1cccc(C(=O)c2cn(CC(=O)Nc3cccc(C)c3C)c3nc(C)ccc3c2=O)c1
The survival of the first is higher: 125% for the first, 67% for the second.

Compared with `COc1ccc(Cl)cc1NC(=O)c1cc2ccccn2n1`, `COc1ccc(OC)c(NC(=O)c2cc3c(s2)-c2ccccc2SC3)c1` is lower in survival: 124% for the first, 65% for the second.

Compared with `COc1cc(C2C(C(=O)c3ccco3)=C(O)C(=O)N2CCc2ccccc2)ccc1O` (stereo not given), `COc1ccc(Cn2c(=O)c3oc4ccccc4c3n(Cc3cccc(C)c3)c2=O)cc1` is lower in survival: 86% for the first, 64% for the second.

Compared with `CC(C)(C)c1ccc(OCCOCCn2c(-c3ccc(Cl)cc3)nc3ccccc3c2=O)cc1`, `Cc1cccc(OCCOCCn2c(-c3ccc(Cl)cc3)nc3ccccc3c2=O)c1C` is lower in survival: 115% for the first, 60% for the second.

Going from `Cc1ccc(C)c(OCCn2c(-c3ccc(Cl)cc3)nc3ccccc3c2=O)c1C` to `Cc1ccc(OCCn2c(-c3ccc(Cl)cc3)nc3ccccc3c2=O)c(C)c1`, the survival falls from 73% to 63%.

Compared with `Cc1ccccc1OCCn1c(-c2ccc(Cl)cc2)nc2ccccc2c1=O`, `Cc1cccc(OCCn2c(-c3ccc(Cl)cc3)nc3ccccc3c2=O)c1` is higher in survival: 57% for the first, 105% for the second.

Compared with `CCCNC(=O)c1c(NC(=O)c2ccc(C)cc2)sc2c1CCCCC2`, `Cc1ccc2c(c1)N(C(=O)CCC(=O)Nc1ccccc1Cl)CC(C)O2` (stereo not given) is higher in survival: 65% for the first, 105% for the second.

First: CCC1SC(NC(=O)COc2ccc(OC)cc2)=NC1=O (stereo not given)
Second: COc1ccc(Cl)cc1NC(=O)COC(=O)CC(C)(C)CC1=NS(=O)(=O)c2ccccc2N1
The survival of the first is higher: 104% for the first, 70% for the second.

First: COCCn1c(CCC(=O)Nc2ccc(C)c(Cl)c2)nc2cccnc21
Second: COCCNC(=O)N1c2ccccc2Sc2ccccc21
The survival of the first is higher: 84% for the first, 83% for the second.

Compared with `Cc1cc2c(cc1C)C(C)CC(C)(C)N2` (stereo not given), `CCOc1ccccc1NC(=O)COC(=O)CC(C)(C)CC1=NS(=O)(=O)c2ccccc2N1` is lower in survival: 94% for the first, 79% for the second.

Going from `O=C(NC1CCCCC1)C1OC(c2ccccc2)OC1C(=O)NC1CCCCC1` (stereo not given) to `CC(=O)Nc1ccc(S(=O)(=O)NCC2CCC(C(=O)NCc3ccccc3)CC2)cc1` (stereo not given), the survival falls from 86% to 71%.

Compared with `CCN(CC)C(=O)Cn1cc(SCC(=O)Nc2ccccc2C)c2ccccc21`, `CCOc1ccccc1NC(=O)N1c2ccccc2Sc2ccccc21` is lower in survival: 74% for the first, 55% for the second.

Going from `O=C(CN1CCCC1)N1c2ccccc2Sc2ccccc21` to `O=C(N1CCCC1)N1c2ccccc2Sc2ccccc21`, the survival rises from 88% to 111%.

Going from `COc1cc(NC(=O)N2c3ccccc3Sc3ccccc32)cc(OC)c1` to `CCc1ccc(NC(=O)COC(=O)CCCC2=NS(=O)(=O)c3ccccc3N2)cc1`, the survival rises from 62% to 109%.

Going from `Cc1nnc2c(Nc3ccccc3I)nc3nonc3n12` to `CCn1c2ccccc2c2nnc(SCCN3CCCCC3)nc21`, the survival rises from 77% to 82%.

Compared with `N#CCCn1cc(CO)c(-c2ccccc2)n1`, `O=C(COC(=O)CCCC1=NS(=O)(=O)c2ccccc2N1)Nc1ccc(Br)cc1` is lower in survival: 95% for the first, 72% for the second.

For `Cc1nc2ccn(Cc3cccs3)c(=O)c2cc1C(=O)N1CCN(c2ccc(F)cc2)CC1`, the survival was 131%.

`COc1ccc(-c2nc3ccccc3o2)cc1NC(=O)COc1ccc(C(C)(C)C)cc1` was tested, and the survival was 4% (active).
In the case of `CCCCC(=O)Nc1cc(-c2nc3ccccc3o2)ccc1OC`, the survival was 7% (active).
With `Cc1ccc(OCCOCCn2c(-c3ccc(Cl)cc3)nc3ccccc3c2=O)cc1` the survival was 39% (active).
For `CCOc1ccc(OCCOCCn2c(-c3ccc(Cl)cc3)nc3ccccc3c2=O)cc1`, the survival was 26% (active).
In the case of `Cc1cc(C)c(OCCOCCn2c(-c3ccc(Cl)cc3)nc3ccccc3c2=O)c(C)c1`, the survival was 43% (active).
`Cc1cc(C)cc(OCCOCCn2c(-c3ccc(Cl)cc3)nc3ccccc3c2=O)c1` was tested, and the survival was 43% (active).
In the case of `O=C(O)c1ccccc1NC(=O)N1c2ccccc2Sc2ccccc21`, the survival was 40% (active).
With `COc1ccc(OC)c(NC(=O)N2c3ccccc3Sc3ccccc32)c1` the survival was 5% (active).
For `COc1ccccc1NC(=O)N1c2ccccc2Sc2ccccc21`, the survival was -6% (active).
In the case of `COc1ccccc1NC(=O)COC(=O)CC(C)(C)CC1=NS(=O)(=O)c2ccccc2N1`, the survival was -1% (active).
For `Cc1cccc(NC(=O)COC(=O)CCCC2=NS(=O)(=O)c3ccccc3N2)c1`, the survival was -2% (active).
